Values joined by “and” are separate entries in the source; they are usually repeats but may differ in a detail not shown here. Identical values can stand only once. Active and inactive are the calls of the source.
Assay: basal 3T3-L1 adipocyte mitochondrial potential changes, profiling panel, cell-based, JC-1 fluorescence, 3T3-L1 adipocytes, 24 h, 100 nL compound (AID 1168); note: test concentration not given here
Conditions: JC-1 mitochondrial fluorescence, higher = more signal, called active from +8 up or from −8 down

z-score, inactive:
COC(=O)C1=C(C)N(Cc2ccccc2)[C@]23O[C@](C(=O)OC)(C(=O)N2[C@@H]1c1ccccc1)[C@@H](C(=O)OC)[C@H]3C(=O)OC 0.225 and 1.49
CO[C@@H]1COC(=O)CC=C[C@H](C)COC(=O)[C@H](C)NC(=O)CC=C[C@H]1C 0.214
COC(=O)C1=C(C)N(Cc2ccccc2)C2=C(C(C)=O)[C@H](c3ccccc3)[C@@](O)(C(=O)OC)C(=O)N2[C@@H]1c1ccccc1 -1.09 and 2.47
C[N+](C)(C)CCCCNC(=O)[C@H]1C[C@H]2C(=O)N[C@@H](CCCC[N+](C)(C)C)C(=O)N2[C@H]1c1cccc(OCCO)c1 -0.0125 and 0.0612
CCOC(=O)NN=C1C[C@@H](O)[C@@H](O)[C@@H]2[C@@H]3C(=O)N(Cc4ccc5c(c4)OCO5)C(=O)[C@@H]3CC[C@@H]12 1.11
C[N+](C)(C)CCCCNC(=O)[C@H]1C[C@H]2C(=O)N[C@@H](CCCC[N+](C)(C)C)C(=O)N2[C@H]1c1ccc(O)cc1 -0.258 and -0.841
O=c1n(-c2ccccc2)c(=O)n2n1CC[C@@H]1C(=NOC[C@@H](O)COCc3ccco3)[C@H]3O[C@H]3[C@@H](O)[C@@H]12 0.127 and -1.22
C=C[C@@H](C)[C@H](O)c1ccc(O)c2ccccc12 -1.42 and -0.865
COC(=O)C1=C(C)N(Cc2ccccc2)C2=C(C(C)=O)C[C@@](O)(C(=O)OC)C(=O)N2[C@@H]1c1ccccc1 0.227 and -0.00623
CCC[C@@H]1C[C@@]1(CCC)[C@@H](NC(=O)c1ccc(-c2ccccc2)cc1)c1cccc(Cl)c1 -0.723 and 0.883
C=CCN(CCCC)C(=O)C1N(CCOCCO)C(=O)C2C(C(=O)O)C3C=CC21O3 (stereo not given) -0.309 and -0.776
C=CCN(Cc1ccccc1)C(=O)C1N(CCOCCO)C(=O)C2C(C(=O)O)C3C=CC21O3 (stereo not given) 0.978 and -0.925
C=CC[C@@H](O)c1ccc(O)c2ccccc12 0.0544 and -0.0565
CO[C@@H]1C=CCC(=O)N2CCC[C@H]2C(=O)OC[C@H](C)C(=O)OC[C@H]1C 0.673
CN1C(=O)C2CC=C([C@H]3Oc4ccccc4S(=O)(=O)N4CCC[C@@H]34)CC2C1=O (stereo not given in full) 0.243 and 0.347
CCOC(=O)c1ccc(NC(=O)O[C@H]2[C@H](OC(=O)Nc3ccccc3)[C@@H](OC(=O)Nc3ccccc3)[C@@H](OC)O[C@@H]2CO)cc1 2.13 and 0.661
C=CCN(Cc1ccccc1)C(=O)C(c1cccs1)N(C(=O)/C=C\C(=O)O)c1c(Cl)cccc1CO (stereo not given) 0.426 and 0.223
CC(CO)N1C(=O)[C@@H]2C3C(=O)OCCC=C[C@H]3OC23C=CCN(CCN2CCOCC2)C(=O)[C@@H]13 (stereo not given in full) -0.189 and -0.818
CO[C@H]1COC(=O)CC=C[C@@H](C)COC(=O)[C@@H](OCc2ccccc2)C=C[C@@H]1C -0.0508
CCCC[C@@H]1CN2[C@@H](CC[C@@H](C)[C@@H]2c2ccc(Br)cc2)C(=O)O1 -0.136 and -1.09
CCN1C(=O)[C@H]2[C@H]3[C@H](O)[C@H](O)CC(=NOC[C@@H](O)COCc4ccco4)[C@@H]3CC[C@H]2C1=O -0.844 and -0.925
C=CCN(CCCCC)C(=O)C(c1cccs1)N(C(=O)/C=C\C(=O)O)c1ccc(CCO)cc1 (stereo not given) -0.177 and 0.506
C=CCN(C(=O)C1N(c2c(Cl)cccc2CO)C(=O)C2C(C(=O)O)C3C=CC21O3)c1ccc(OC)cc1 (stereo not given) -0.955 and 0.659
C=CCN(CCCC)C(=O)C1N(C(C)(C)CO)C(=O)C2C(C(=O)O)C3C=CC21O3 (stereo not given) -0.134 and 0.142
C=C[C@@H](C)[C@@H](O)c1ccc(OCCO)cc1 -0.82 and -0.165
C=CCN(CCCCC)C(=O)C1N(C(C)(C)CO)C(=O)C2C(C(=O)O)C3C=CC21O3 (stereo not given) 0.044 and -0.845
CCOC(=O)[C@@H]1CC2O[C@]23C[C@@H]1C(=O)N1CCC[C@@H]1[C@H]3O[Si](C)(C)C(C)(C)C (stereo not given in full) -0.744 and -0.631
CCOC(=O)C[C@H]1[C@H](OC(=O)c2ccccc2-c2ccccc2)[C@@H](NC(=O)Cc2ccc(OC)cc2)c2cc(OCCCO)ccc2N1C(=O)Cc1ccc(OC)cc1 0.491 and 0.191
COC(=O)CC=C[C@@H](C)[C@@H](CO)NS(=O)(=O)c1ccc(C)cc1 -0.0819 and -0.161
C[N+](C)(C)CCCCCCNC(=O)[C@@H]1C[C@@H]2C(=O)N[C@@H](CCCC[N+](C)(C)C)C(=O)N2[C@@H]1c1ccc(O)cc1 0.608 and 0.109
COC(=O)C1=C(C)N(Cc2ccccc2)C2=C3C(=O)CCC[C@@H]3[C@@](O)(C(=O)OC)C(=O)N2[C@@H]1c1ccccc1 -0.512 and 0.739
O=C1C[C@]2(c3ccc([N+](=O)[O-])cc3)C(=O)N(Cc3ccccc3)c3cc(CO)ccc3[C@H]2N1C1CCCCC1 -0.0101 and -0.0655
CC(C)=CCCC(C)=CCON=C1C[C@@H](O)[C@@H](O)[C@@H]2[C@@H]3C(=O)N([C@@H](C)c4ccccc4)C(=O)[C@@H]3CC[C@H]12 1.08
C[C@@H]1CC[C@H]2C(=O)NC[C@@H](O)CN2[C@H]1c1ccc(Br)cc1 -0.455 and 0.104
COc1ccc(O[C@H]2C=C[C@@H](c3ccccc3)O[C@@H]2COC(=O)CCC(C)=NO[C@H](C)c2cn([C@H](CO)Cc3ccccc3)nn2)cc1 -2.62 and -0.634
C=CCN(CCCC)C(=O)C(c1cccs1)N(C(=O)/C=C\C(=O)O)c1c(Cl)cccc1CO (stereo not given) -0.96 and 0.0799
CC(CO)N1C(=O)[C@@H]2C3C(=O)OCCC=C[C@H]3OC23C=CCN(c2ccc(Cl)cc2)C(=O)[C@@H]13 (stereo not given in full) 0.518 and -0.689
C=CCN(C(=O)C(c1cccs1)N(CCOCCO)C(=O)/C=C\C(=O)O)C(C)(C)C (stereo not given) 1.16 and 0.0544
C=C[C@H](OC)[C@@H](O)c1ccc(O)c(F)c1 -0.186 and -0.636
CC(CO)N1C(=O)[C@@H]2C3C(=O)OCCC=C[C@H]3OC23C=CCN(C(C)(C)C)C(=O)[C@@H]13 (stereo not given in full) -0.105 and -0.534
